Several values for one entry are separate records, joined by “and”; a condition that tells them apart may be missing. Identical values can stand only once. This is part of a sample that, as a whole, favours compounds with a hit. Of some 83,000 tested, about 20% had one in any assay.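 Treatment: one concentration, 48 hours, 96-well format. Scoring: percent growth, with anything below 10 considered active.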 Activity calls are given as the source filed them.
How the values were obtained:
Assay in all cases: NCI-60 one-dose screen, 48 h (100 = growth as untreated, 0 = no growth, -100 = all killed)
Details in all cases: 10 µM unless noted
[1] = system: SR leukemia
[2] = system: RPMI-8226 leukemia
[3] = system: OVCAR-8 ovarian
[4] = system: OVCAR-4 ovarian
[5] = system: SK-OV-3 ovarian
[6] = system: IGROV1 ovarian
[7] = system: OVCAR-3 ovarian
[8] = system: HS 578T breast
[9] = system: NCI/ADR-RES ovarian
[10] = system: T-47D breast
[11] = system: BT-549 breast
[12] = system: MDA-MB-435 melanoma
[13] = system: SW-620 colon
[14] = system: MCF7 breast
[15] = system: HCT-116 colon
[16] = system: HCC-2998 colon
[17] = system: KM12 colon

SMILES | growth [1] | growth [2] | growth [3] | growth [4] | growth [5] | growth [6] | growth [7] | growth [8] | growth [9] | growth [10] | growth [11] | growth [12] | growth [13] | growth [14] | growth [15] | growth [16] | growth [17]
O=C(Nc1ccccc1C(=O)N/N=C(\c1ccccc1)c1ccccn1)c1ccccc1 | 4.3% (active) | 20.8% (inactive) | 13.2% (inactive) | 12.7% (inactive) | 10.7% (inactive) | 20.9% (inactive) | 28% (inactive) | 65.2% (inactive) | 9.54% (active) | 13.3% (inactive) | 31.3% (inactive) | 27.7% (inactive) | 29.2% (inactive) | 9.02% (active) | 20.7% (inactive) | 29.7% (inactive) | 21.6% (inactive)
O=C1C(N2CCOCC2)=C(I)C(=O)c2ncccc21 | 19.2% (inactive) | 91.2% (inactive) | 69.5% (inactive) | 59% (inactive) | 79.3% (inactive) | 54.5% (inactive) | 69.8% (inactive) | 65.1% (inactive) | 75.4% (inactive) | 53.7% (inactive) | 87.1% (inactive) | -69.4% (active) | 69.2% (inactive) | 41.3% (inactive) | 49.4% (inactive) | 86.8% (inactive) | 91.8% (inactive)
O=C(CCN1CCOCC1)Nc1cccc(-n2cc(-c3ccncc3)c(-c3ccc(Cl)c(O)c3)n2)c1 | 16.8% (inactive) | 17.1% (inactive) | 39.5% (inactive) | 66.5% (inactive) | 25.1% (inactive) | 51.8% (inactive) | 14.3% (inactive) | 7.21% (active) | 21.5% (inactive) | 38.3% (inactive) | 11.6% (inactive) | -64.1% (active) | 23.4% (inactive) | 11.4% (inactive) | 21.1% (inactive) | 66.9% (inactive) | 23.7% (inactive)
COc1cc(-c2[nH]ncc2Nc2ccc(Cl)cc2)cc(OC)c1OC | 67.7% (inactive) | 21.1% (inactive) | 67.5% (inactive) | 71.6% (inactive) | 64.3% (inactive) | 69.8% (inactive) | 86.1% (inactive) | 66% (inactive) | 61.7% (inactive) | 46.4% (inactive) | 29.8% (inactive) | 55.5% (inactive) | 82.6% (inactive) | 41.9% (inactive) | 58.4% (inactive) | 83.4% (inactive) | 63.5% (inactive)
O=C(N/N=C/c1ccc(O)cc1O)c1cccc(Nc2ccnc(C(F)(F)F)c2)c1 | 21.7% (inactive) | 30.8% (inactive) | 22.7% (inactive) | 39.9% (inactive) | 25.1% (inactive) | 34.2% (inactive) | 32% (inactive) | 44.8% (inactive) | 49.6% (inactive) | 28.8% (inactive) | 42.3% (inactive) | 41% (inactive) | 35.7% (inactive) | 21.2% (inactive) | 12.3% (inactive) | 33.7% (inactive) | 34.7% (inactive)
CC(C)=CCc1cc(O)c(O)c2oc3cc(O)cc(O)c3c(=O)c12 | 25.9% (inactive) | 48.2% (inactive) | 51.1% (inactive) | 62.5% (inactive) | 65.7% (inactive) | 55% (inactive) | 67.4% (inactive) | 92.2% (inactive) | 28.2% (inactive) | 69.5% (inactive) | 75.1% (inactive) | 61.1% (inactive) | 61.9% (inactive) | 91.6% (inactive) | 43.1% (inactive) | 104% (inactive) | 59.8% (inactive)
O=C1CCc2c(sc3[nH]c(=S)n(Cc4ccc(Cl)cc4)c(=O)c23)C1 | 17.9% (inactive) | -25.5% (active) | 7.83% (active) | 12.4% (inactive) | -10.1% (active) | 23.3% (inactive) | 6.66% (active) | 5.06% (active) | -0.97% (active) | -3.14% (active) | -10.1% (active) | 11.3% (inactive) | 16.5% (inactive) | 6.24% (active) | 5.99% (active) | 4.16% (active) | -45.8% (active)
O=C1/C(=C/c2ccccc2[N+](=O)[O-])Cc2ccccc21 | 3.7% (active) and 11.5% (inactive) | -5.97% (active) and 3.37% (active) | 0.344% (active) and 59.9% (inactive) | -36.5% (active) and -39.5% (active) | 70.4% (inactive) and 95.2% (inactive) | -10.6% (active) and 17.3% (inactive) | -23.8% (active) and -50.2% (active) | 32.3% (inactive) and 71.2% (inactive) | -47.5% (active) | 1.93% (active) and 64% (inactive) | 19.4% (inactive) and 27.3% (inactive) | 28.4% (inactive) and 36.3% (inactive) | -56.2% (active) and -45.4% (active) | 9.87% (active) and 13% (inactive) | -76.6% (active) and -25.5% (active) | 85% (inactive) and 106% (inactive) | 52% (inactive) and 32.2% (inactive)

Source: PubChem BioAssay (NCI)
